# Entries with a potency or affinity are not part of this list. Unmarked numbers belong to inactive results. No rule for the calls is given here.
# Assay: viability loss in HEK293 cells – cell-based, plate reader, cherry-picked samples, cytotoxicity control, dose response (AID 743446)
# Details: stronger effect = lower value; at 26 µM unless noted
row,SMILES,max activity
1,Cc1c(NC(=O)c2ccc(-c3ccccc3)cc2)cccc1C(=O)O,41.3%
2,CC(C)(C)c1ccc(Cn2c(=O)cnc3ccccc32)cc1,-26.8% [at 12 µM]
3,COc1ccc(-c2cc(C(=O)Nc3cccc(O)c3)no2)cc1,75.5% [at 0.195 µM]
4,O=C(Nc1cccnc1)c1cc(-c2ccc3c(c2)OCO3)on1,26.9% [at 12 µM]
5,COc1cccc(C(=O)Nc2ccc3c(c2)OC[C@@H](C)N(CC2CC2)C[C@H](C)[C@H](OC)CN(C)C3=O)c1,13% [at 0.05 µM]
6,O=C(c1ccc2c(c1)OCCO2)C1CCN(S(=O)(=O)c2ccc(F)cc2)CC1,25.1% [at 0.1 µM]
7,CC(=O)c1ccc(Nc2nc(-c3sc(C)nc3C)cs2)cc1,-13.6%
8,Cc1oc(-c2ccc3c(c2)OCCO3)cc1C(=O)O,-18.6%
9,N#Cc1cccc(-c2ccc([C@@H]3[C@H](CO)N4CCCCN(C(=O)Nc5cccc(F)c5)C[C@@H]34)cc2)c1,4.74% [at 12 µM]
10,C[C@H](CO)N1C[C@H](C)[C@H](CN(C)C(=O)Nc2ccc(F)cc2)OCCCC[C@H](C)Oc2ccc(NC(=O)NC3CCCCC3)cc2C1=O,38.8% [at 12 µM]
11,CC(=O)N1CCCC(c2cc(C(=O)Nc3ccccc3)no2)C1 (stereo not drawn),-27% [at 12 µM]
12,Nc1ccc(-c2nc3ccc(N)cc3s2)cc1,53.7%
13,C[C@H](CO)N1C[C@H](C)[C@H](CN(C)C(=O)Nc2cccc3ccccc23)OCCCC[C@H](C)Oc2ccc(NC(=O)c3ccccc3)cc2C1=O,31.2% [at 12 µM]
14,Cc1noc(C)c1S(=O)(=O)Nc1cccc2c1O[C@H](CN(C)C(=O)Nc1ccc(F)cc1)[C@H](C)CN([C@H](C)CO)C2=O,-6.26%
15,Cc1ccc(NC(=O)c2ccc3c(c2)OCCO3)cc1C,32.4% [at 0.38 µM]
16,Cc1ccc2nc(-c3ccccc3)nn2c1,68.6% [at 3 µM]
17,Cc1ccc(-c2cc(C(=O)N3CCOCC3)no2)cc1,-12% [at 6 µM]
18,c1ccc(-n2nnc3c(N4CCOCC4)ncnc32)cc1,32.3% [at 0.8 µM]
19,CC(=O)c1ccc(S(=O)(=O)N2CCC(NC(=O)Nc3cccc(F)c3)CC2)cc1,28.3% [at 3 µM]

row,SMILES,max activity
1,O=C(O)c1c2c(nc3ccccc13)/C(=C/c1ccc(O)cc1)CC2,22.6%
2,COC(=O)c1ccc2nc(-c3cccc(N)c3)cn2c1,9.42% [at 0.195 µM]
3,CCOC(=O)c1cn2nc(N3CCCCC3)ccc2n1,-14% [at 3 µM]
4,COCC(=O)N[C@@H]1CC[C@@H](CC(=O)NCc2ccccc2OC)O[C@@H]1CO,-9.61% [at 0.05 µM]
5,O=C(Nc1nc2cc3c(cc2s1)OCO3)c1ccco1,45.6% [at 0.05 µM]
6,Cc1ccc(CNS(=O)(=O)c2ccc3c(c2)CCN3C(=O)CCCC(=O)O)cc1,14.5% [at 6 µM]
7,Cc1csc(NC(=O)c2ccc(OCC3CCCO3)cc2)n1 (stereo not drawn),28.1% [at 3 µM]
8,O=C(Nc1ccc(NC(=O)c2ccco2)nc1)c1ccco1,-22.6%
9,O=C(CN1C(=O)c2ccccc2S1(=O)=O)Nc1ncc(Cl)cc1Cl,-12.9% [at 1.6 µM]
10,CCOc1ccc(C(=O)Nc2nnc(SCC(=O)NCC3CCCO3)s2)cc1 (stereo not drawn),27.5% [at 3 µM]
11,Cc1ccccc1OCC(=O)Nc1cccc(C(=O)O)c1,6.54%
12,Cc1ccc(NC(=O)c2ncn(CC(=O)N3CCN(c4ccccn4)CC3)n2)cc1C,-13.4% [at 0.195 µM]
13,COc1ccc(N(CC(=O)NCc2cccs2)S(=O)(=O)c2ccc(C(C)=O)cc2)cc1,-10.6% [at 3 µM]
14,CCCCC(=O)N(C)c1c(C)nc2ccc(C(=O)N3CCCCC3)cn12,-12.7% [at 12 µM]
15,O=C(O)c1cccc(Nc2ccnc(Nc3cccc(C(=O)O)c3)n2)c1,-12.2% [at 0.05 µM]
16,CC(C)NC(=O)Nc1ccc2c(c1)C(=O)N([C@H](C)CO)C[C@@H](C)[C@H](CN(C)S(C)(=O)=O)OCCCC[C@H](C)O2,43.1%
17,CCCOc1ccc(F)cc1-c1cc(C(=O)Nc2cc(OC)c(OC)c(OC)c2)[nH]n1,9.95% [at 3 µM]
18,C[C@H](CO)N1C[C@H](C)[C@H](CN(C)C(=O)Nc2ccccc2)OCCCC[C@H](C)Oc2ccc(NC(=O)Nc3ccccc3)cc2C1=O,21.5%
19,Cc1cc(C(=O)CSc2nnc3ccccn23)c(C)n1-c1ccccc1,-21.9%
